Assay results as given in PubChem BioAssay (EPA / NIEHS).
Activity calls are given as the source filed them. Rule for the calls: active = hit-call score of the fitted dose curve at least 0.9, where 1 is the maximum; inactive = score below 0.9.

Assay: Tanguay_ZF_120hpf_DP24: Oregon State University Tanguay Lab 24 Hour Post-fertilization zebrafish Assay for Delayed Development (AID 2284390)
Protocol: Tanguay_ZF_120hpf is a whole embryo, multiplexed endpoint assay using zebrafish larvae exposed for 120 hours post fertilization on a 96-well plate.Tanguay_ZF_120hpf_DP24 is […] measured or calculated from the Tanguay_ZF_120hpf assay. It is designed to make measurements of zebrafish development as detected with brightfield microscopy of developing zebrafish embryos.Data from the assay component Tanguay_ZF_120hpf_DP24 was analyzed into 1 assay endpoints. This assay endpoint, Tanguay_ZF_120hpf_DP24, was analyzed in the positive analysis fitting direction relative to DMSO as the negative control and baseline of activity. Using a type of morphology reporter, gain-of-signal activity can be used to understand changes in developmentals as they relate to the whole embryo. To generalize the intended target to other relatable targets, this assay endpoint is annotated to the zebrafish development intended target family, where the subfamily is embryonic morphogenesis.
Zebrafish husbandry: Tropical 5D wild-type adult zebrafish were housed in at an approximate density of 1000 per 100 gallon tank at the Sinnhuber Aquatic Research Laboratory, Oregon State University, Corvallis, OR. Each tank was kept at standard laboratory conditions of 28C on a 14-h light/10-h dark photoperiod in fish water consisting of reverse osmosis water supplemented with a commercially available salt (Instant Ocean). Spawning funnels were placed into the tanks the night prior, and embryos were collected and staged. To increase bioavailability, the chorion was enzymatically removed using pronase (63.6mg/ml, >/= 3.5U/mg, Sigma-Aldrich: P5147) at 4 hours post fertilization (hpf) using a custom automated dechorionator.Chemical exposures: Six hpf dechorionated embryos were placed 1 embryo per well in a 96-well plate prefilled with 90 ul of EM using automated embryo placement systems (AEPS). Ten microliters of each row of dilution plate 2 was added to 2 exposure plates. The final DMSO concentration used was 0.64% (vol/vol). Thirty-two embryos were also exposed to 5uM trimethyltin chloride (positive control). Plates were sealed to prevent evaporation and foil covered to reduce light exposure and kept in a 28C incubator. Embryos were statically exposed until 120 hpf. At 24 hpf, embryos were assessed for photomotor response using a custom photomotor response analysis tool (PRAT) and for developmental toxicity endpoints (MO24: mortality at 24 hpf, DP: developmental progression, SM: spontaneous movement, and NC: notochord distortion). At 120 hpf, locomotor activity was measured using Viewpoint Zebralab and assessed for 13 endpoints. Zebrafish acquisition and analysis program (ZAAP), a custom program designed to inventory, acquire, and manage zebrafish data, was used to collect developmental endpoints as either present or absent (i.e., binary responses were recorded). If mortality occurred for an embryo (at either 24 or 120 hpf), the non-mortality endpoints were not measured.
For O=C(Cl)C(F)(F)C(F)(F)C(F)(F)C(=O)Cl, the outcome was “inactive”.
With FC(F)=C(F)C(F)(F)C(F)(F)C(F)(F)C(F)(F)C(F)(F)C(F)(F)F the outcome was “inactive”.
In the case of FC(F)(F)C(F)(F)C(F)(F)C(F)(F)C(F)(F)C(F)(F)I, the outcome is reported as “inactive”.
With OCCC(F)(F)C(F)(F)C(F)(F)C(F)(F)F the outcome was “inactive”.
In the case of O=S(=O)(O)CCC(F)(F)C(F)(F)C(F)(F)C(F)(F)C(F)(F)C(F)(F)F, the outcome is reported as “inactive”.
With FC(F)(F)COC(OCC(F)(F)F)OCC(F)(F)F the outcome was “inactive”.
For FC(F)C(F)(F)COCC1CO1 (stereo not given), the outcome was “inactive”.
In the case of NCC(F)(F)C(F)(F)C(F)(F)C(F)(F)F, the outcome is reported as “inactive”.
In the case of C[Si](C)(C)C(F)(F)C(F)(F)C(F)(F)F, the outcome is reported as “inactive”.
With OC(O)(C(F)C(O)(O)C(F)(F)F)C(F)(F)F the outcome was “inactive”.
